Molecules are shown by their SMILES. Active and inactive are the calls of the source.
Also: test concentration not given here.

One experiment is described as follows: JC-1 mitochondrial signal, unstimulated adipocytes – cell-based, JC-1 fluorescence, 3T3-L1 adipocytes, 24 h, 100 nL compound, profiling panel (AID 1168). Conditions: JC-1 mitochondrial fluorescence, higher = more signal, called active from +8 up or from −8 down.
Consider `COc1ccc(C(=O)Nc2ccc(CN3C(=O)[C@@]4(O[C@@H](CC(=O)N5CCC[C@H]5CO)[C@H]([Si](C)(C)c5ccc(OC)cc5)[C@H]4C)c4ccccc43)cc2)cc1`, for which the z-score was 0.926 (inactive).
Still for that read-out and setting: the figure for `COCCOC(=O)N1C(=O)[C@@]2(c3cc(C#CC4=CCCCC4)ccc31)[C@H](C(=O)Nc1nc3ccccc3s1)[C@H]1C(=O)O[C@H](c3ccccc3)[C@H](c3ccccc3)N1[C@@H]2c1ccc(OCCO)cc1` is 0.662 (inactive); for `C=CCOC(=O)[C@H]1[C@@H]2C(=O)O[C@@H](c3ccccc3)[C@@H](c3ccccc3)N2[C@@H](c2ccc(OCCOC(=O)[C@H]3C[C@H]4C(=O)N5CCC[C@H]5C(=O)N4[C@H]3c3ccc(O)cc3)cc2)[C@]12C(=O)Nc1ccccc12` it is 1.22 (inactive).
In the case of `C=C(CCCC)/C(=C/C[C@@H](OC(C)=O)c1ccccc1OCCO)c1cnc2ccccc2c1`, the z-score is -1.17 (inactive).
Same read-out and setting: in the case of `Cc1ccc(C(C)CC(O)C2C=CC3C(=O)N(c4ccccc4)C(=O)C3N2Nc2ccc([N+](=O)[O-])cc2)o1` (stereo unspecified) it was -2.12 (inactive).

Another experiment can be described thus: JC-1 mitochondrial signal, unstimulated myeloma cells – cell-based, JC-1 fluorescence, RPMI8226, 24 h, 100 nL compound, profiling panel (AID 1169). To be noted: JC-1 mitochondrial potential fluorescence, higher = more signal.
In turn, `COC(=O)c1c(CC[C@@H](CO)NC(=O)N2CCC[C@H]2Cn2cc(-c3ccccn3)nn2)oc(C(C)=O)c1C(=O)OC` had a z-score of 0.859.
In turn, `CCN(CC)c1ccc(N2CC=CC34O[C@@H]5/C=C\CCCOC(=O)C5[C@H]3C(=O)N(CCO)[C@@H]4C2=O)cc1` (stereo partly specified) gave a z-score of -0.814.
`CCOC(=O)C1=CCC(c2ccccc2)N(S(=O)(=O)CC[Si](C)(C)C)C1` (stereo unspecified) gave a z-score of -0.119.
On the same count and under the same terms, in the case of `NCCCCCNC(=O)[C@@H]1C[C@@H]2C(=O)NCC(=O)N2[C@@H]1c1ccc(O)cc1` it was -0.0558; in that of `CC(C)(C)OC(=O)CC[C@]1(C(=O)O)N=C(c2ccc(OCCCO)cc2)O[C@H]1c1ccccc1N=[N+]=[N-]`, -0.506; in that of `O=C1C2C=CC(C(O)C(c3ccccc3)c3ccccc3)N(n3cnnc3)C2C(=O)N1Cc1ccccc1` (stereo unspecified), -0.42.
Same read-out and setting: the figure for `COc1ccc([Si](C)(C)[C@H]2[C@H](CCn3cc([C@H](O)c4ccccc4)nn3)O[C@@]3(C(=O)N(Cc4cccc(N5CCOC5=O)c4)c4ccccc43)[C@@H]2C)cc1` is -0.463; for `COCCOC(=O)N1C(=O)[C@@]2(c3cc(C#Cc4ccc(OC)cc4)ccc31)[C@H](C(N)=O)[C@H]1C(=O)O[C@H](c3ccccc3)[C@H](c3ccccc3)N1[C@@H]2c1ccccc1OCCO` it is -0.994; for `CC(CO)N1C(=O)[C@@H]2C3C(=O)OCCC/C=C\[C@H]3OC23C=CCN(c2ccc4ccccc4c2)C(=O)[C@@H]13` (stereo partly specified) it is -0.713.
On the same count and under the same terms, in the case of `O=C1NC(=O)C2C1C=CC(C(O)C(c1ccccc1)c1ccccc1)N2Nc1ccc(Cl)cc1Cl` (stereo unspecified) it was -0.925.
`CC(=O)n1cc(C(O)C2C=CC3C(=O)N(C)C(=O)C3N2Nc2ccccc2)c2ccccc21` (stereo unspecified) gave a z-score of -0.0553.
The same measure, in the same setting: in the case of `CC(C)C[C@@H]1NC(=O)[C@H]2C[C@@H](C(=O)NCCCCCCN(C)C)[C@@H](c3ccc(O)cc3)N2C1=O` it was 0.664; in that of `CCN(CC)c1ccc(N2CC=CC34O[C@@H]5/C=C\CCC(C)OC(=O)C5[C@H]3C(=O)N(C(CO)C(C)C)[C@@H]4C2=O)cc1` (stereo partly specified), 0.0122.
As for `C=CCNC(=O)[C@H]1[C@@H]2C(=O)O[C@@H](c3ccccc3)[C@@H](c3ccccc3)N2[C@@H](c2ccccc2OCCO)[C@]12C(=O)Nc1ccc(C#CC3=CCCCC3)cc12`, the z-score was -0.853.
The same measure, in the same setting: in the case of `CCOC(=O)[C@H]1C/C=C/C[C@H](C(=O)OCC)C(=O)O[C@H]2[C@@H](OC)O[C@H](CO)[C@@H](OC(=O)Nc3cccc(F)c3)[C@@H]2OC1=O` it was -0.959; in that of `CCCC[C@H]1OB(O)C[C@H]2C1=C(COc1ccccc1)C[C@H]1C(=O)N(C)C(=O)[C@H]12`, 0.304.
The same measure, in the same setting: in the case of `OC([C@@H]1CC(c2ccccc2)=NO1)[C@H]1CC(c2ccccc2)=NO1` (stereo partly specified) it was -0.847; in that of `CN(C)C(=O)[C@]1(Cc2ccccc2N=[N+]=[N-])N=C(c2ccc(OCCCO)cc2)O[C@@H]1c1ccccc1`, -1.1; in that of `CCCCCN1CC=CC23O[C@@H]4/C=C\CCCOC(=O)C4[C@H]2C(=O)N(CCCO)[C@@H]3C1=O` (stereo partly specified), 0.362.
Same read-out and setting: the figure for `CC(C)[C@@H](CO)NC(=O)[C@H]1[C@@H](c2ccccc2)N(c2ccccc2)O[C@@H]1C` is 0.354.
As for `C=CC[C@@]1(C(=O)N(C)C)N=C(c2ccc(OCCCO)cc2)O[C@@H]1c1ccccc1N=[N+]=[N-]`, the z-score was -0.874.
For the compound `C=C(C)C1C(=C)CN([C@H](CO)c2ccccc2)C1=O` (stereo partly specified), the z-score is -0.175.
Same read-out and setting: the figure for `O=C(O)[C@@]1(CCS(=O)(=O)c2ccccc2)COC(c2ccc(OCCCO)cc2)=N1` is 0.943; for `COC(=O)[C@@]1(Cc2ccc(OC)cc2)[C@H]2c3cc(C(=O)N(C)C)n(CCN4CNCC4=O)c3C[C@H]2CN1C(=O)c1ccccc1` it is -0.111; for `[N-]=[N+]=NCc1ccccc1[C@@H]1OC(c2ccc(OCCCO)cc2)=N[C@]1(Cc1ccccc1N=[N+]=[N-])C(=O)N1CCOCC1` it is -1.02.
Consider `CN(C)CCCCCCNC(=O)[C@@H]1C[C@@H]2C(=O)N[C@@H](CCCCN)C(=O)N2[C@@H]1c1cccc(OCCO)c1`, for which the z-score was -0.209.
The same measure, in the same setting: the figure for `CN1C(=O)C2C=CC(C(O)C3=C[C@H]4C[C@@H](C3)C4(C)C)N(Nc3ccccc3)C2C1=O` (stereo partly specified) is -0.353; for `COC(=O)c1c(CC[C@@H](CO)NC(=O)N[C@H](Cn2cc(Cc3ccccc3)nn2)C(C)C)oc(C(C)=O)c1C(=O)OC` it is 0.4; for `CN(C)CCCNC(=O)[C@@]1(c2ccc([N+](=O)[O-])cc2)CC(=O)N(C2CCCCC2)[C@@H]1c1ccc(CO)cc1` it is 0.956.
`C=CCN1C(=O)[C@@]2(O[C@@H](CCO)[C@H]([Si](C)(C)c3ccc(OC)cc3)[C@H]2C)c2cc(NC(=O)c3ccc(OC)cc3)ccc21` displayed a z-score of -1.02.
Compound `COc1ccc([C@H]2C[C@H]3C(Br)=C[C@@H]2C(=O)[C@]32CO2)cc1` displayed a z-score of -0.556.
Consider `COc1ccc(C(=O)Nc2ccc(CN3C(=O)[C@@]4(O[C@@H](CC(=O)N5CCC[C@H]5CO)[C@H]([Si](C)(C)c5ccc(OC)cc5)[C@H]4C)c4ccccc43)cc2)cc1`, for which the z-score is -1.09.
Compound `COCCOC(=O)N1C(=O)[C@@]2(c3cc(C#CC4=CCCCC4)ccc31)[C@H](C(=O)Nc1nc3ccccc3s1)[C@H]1C(=O)O[C@H](c3ccccc3)[C@H](c3ccccc3)N1[C@@H]2c1ccc(OCCO)cc1` registered a z-score of -0.583.
`C=CCOC(=O)[C@H]1[C@@H]2C(=O)O[C@@H](c3ccccc3)[C@@H](c3ccccc3)N2[C@@H](c2ccc(OCCOC(=O)[C@H]3C[C@H]4C(=O)N5CCC[C@H]5C(=O)N4[C@H]3c3ccc(O)cc3)cc2)[C@]12C(=O)Nc1ccccc12` gave a z-score of -0.515.
On the same count and under the same terms, in the case of `C=C(CCCC)/C(=C/C[C@@H](OC(C)=O)c1ccccc1OCCO)c1cnc2ccccc2c1` it was -0.691.
The same measure, in the same setting: the figure for `Cc1ccc(C(C)CC(O)C2C=CC3C(=O)N(c4ccccc4)C(=O)C3N2Nc2ccc([N+](=O)[O-])cc2)o1` (stereo unspecified) is -0.0508.

Values taken from PubChem BioAssay.
